Reference: PubChem BioAssay (Tox21)
Where “and” joins values, the source holds several entries; their conditions need not be identical. Identical values can stand only once. More than one record can exist for a structure, and the calls need not agree. Calls of active or inactive are those of the source. Where a call stands in place of a potency, no number is given. Unless noted, the call rests on the fitted dose curve; in most records, active means well fitted curve in the direction sought with a large enough effect in the repeat runs; inconclusive means weak or mixed curves; inactive means no such curve, though single readings can be large; an effect the other way counts as inactive or inconclusive.

How the values were obtained:
[1] = qHTS assay to identify small molecule antagonists of the glucocorticoid receptor (GR) signaling pathway - cell viability counter screen (AID 720693); further: nearly all actives have a fitted effect of over 55% in size
[2] = qHTS assay for identifying genotoxic compounds that show differential cytotoxicity against isogenic chicken DT40 cell lines with known DNA damage response pathways - wild type cell line (AID 743012); further: nearly all actives have a fitted effect of over 60% in size; further: potency means the concentration at half of the fitted maximal effect
Summary of the method: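 Quantitative HTS on parental DT40 cells: 40 h compound treatment at 37 C/5% CO2, with viability then determined by CellTiter-Glo luminescence. Values serve as the DNA repair-proficient reference for differential cytotoxicity.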

[3] = qHTS assay for identifying genotoxic compounds that show differential cytotoxicity against isogenic chicken DT40 cell lines with known DNA damage response pathways - Rev3 mutant cell line (AID 743014); further: nearly all actives have a fitted effect of over 55% in size; further: potency means the concentration at half of the fitted maximal effect
[4] = qHTS assay to identify small molecule antagonists of the androgen receptor (AR) signaling pathway - cell viability counter screen (AID 743033; further: nearly all actives have a fitted effect of over 45% in size)
[5] = qHTS assay to identify small molecule antagonists of the androgen receptor (AR) signaling pathway using the MDA cell line - cell viability counter screen (AID 743041; further: nearly all actives have a fitted effect of over 45% in size)
Summary of the method: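 Viability counter screen run alongside the AR antagonist reporter: cells seeded 5 h before compound, R1881 added, 16 h incubation at 37C without CO2, fluorescent CellTiter-Fluor signal quantified.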

[6] = qHTS assay to identify small molecule antagonists of the thyroid receptor (TR) signaling pathway - cell viability counter screen (AID 743064); further: nearly all actives have a fitted effect of over 50% in size; further: potency means the concentration at half of the fitted maximal effect
Summary of the method: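 GH3.TRE-Luc rat pituitary cells dosed after 4 hr plating, co-stimulated with T3 at 1 nM final, incubated 23.5 h at 37 C. Viability measured in the same wells by CellTiter-Fluor fluorescence after 30 min further at 37 C.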

[7] = qHTS assay to identify small molecule antagonists of the thyroid receptor (TR) signaling pathway (AID 743065); further: nearly all actives have a fitted effect of over 55% in size; further: potency means the concentration at half of the fitted maximal effect
Summary of the method: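 GH3.TRE-Luc rat pituitary cells carrying two TR response elements driving luciferase were plated for 4 h, given compound plus 1 nM T3 (final), and incubated 23.5 h at 37 C. ONE-Glo luminescence measured reporter inhibition; CellTiter-Fluor fluorescence tracked cytotoxicity.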

[8] = test system: thyroid hormone receptor (rat, GH3 cells); assay: qHTS assay to identify small molecule agonists of the thyroid receptor (TR) signaling pathway (AID 743066; calls by dose curve)
[9] = qHTS assay to identify small molecule antagonists of the estrogen receptor alpha (ER-alpha) signaling pathway - cell viability counter screen (AID 743074; calls by dose curve;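 further: HEK293 cells carrying ER-alpha-UAS-bla reporter stimulated with 17beta-estradiol; nearly all actives have a fitted effect of over 45% in size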)
[10] = qHTS assay to identify small molecule antagonists of the estrogen receptor alpha (ER-alpha) signaling pathway using the BG1 cell line - cell viability counter screen (AID 743081);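 further: compound given together with 17beta-estradiol as the ER stimulus; nearly all actives have a fitted effect of over 45% in size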
[11] = molecular target: Estrogen receptor (Homo sapiens) (UniProt P03372); assay: qHTS assay to identify small molecule agonists of the estrogen receptor alpha (ER-alpha) signaling pathway (AID 743075; calls by dose curve;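 further: HEK293 GripTite cells with ER-alpha and UAS-driven beta-lactamase reporter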; further: potency means the concentration at half of the fitted maximal effect)
[12] = molecular target: Estrogen receptor (Homo sapiens) (UniProt P03372); assay: qHTS assay to identify small molecule agonists of the estrogen receptor alpha (ER-alpha) signaling pathway using the BG1 cell line (AID 743079); conditions: BG1Luc4E2 cells, ERE-luciferase agonist, 22 h; further: nearly all actives have a fitted effect of over 20% in size
[13] = qHTS assay to identify small molecule antagonists of the estrogen receptor alpha (ER-alpha) signaling pathway using the BG1 cell line (AID 743080; calls by dose curve;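 further: BG1 cells stimulated with 17beta-estradiol alongside compound; nearly all actives have a fitted effect of over 25% in size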; further: potency means the concentration at half of the fitted maximal effect)
Summary of the method: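 After 5 days in phenol-red-free 10% charcoal-stripped FBS medium, BG1-Luc-4E2 cells were seeded, left 24 h at 37 C, co-treated with compounds and 17beta-estradiol for 21.5 h, then assayed for viability and luciferase.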

Aromatase (Homo sapiens) = Aromatase (Homo sapiens) (UniProt P11511); assay: qHTS assay to identify aromatase inhibitors (AID 743083); further: nearly all actives have a fitted effect of over 55% in size; further: potency means the concentration at half of the fitted maximal effect
[14] = molecular target: Estrogen receptor (Homo sapiens) (UniProt P03372); assay: qHTS assay to identify small molecule antagonists of the estrogen receptor alpha (ER-alpha) signaling pathway (AID 743069; active means well fitted curve in the direction sought with a large enough effect in the signal ratio in the repeat runs, not every such curve was filed as active; inconclusive means weak or mixed curves, or effect the other way; inactive means no such curve, though single readings can be large or run the other way; the % refers to the signal ratio; further: potency means the concentration at half of the fitted maximal effect)
Summary of the method: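 Estradiol-stimulated ER-alpha-UAS-bla HEK293 cells, 18 hr compound exposure at 37C. LiveBLAzer B/G substrate, 2 hr RT, fluorescence read.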

[15] = qHTS assay for identifying genotoxic compounds that show differential cytotoxicity against isogenic chicken DT40 cell lines with known DNA damage response pathways - Rad54/Ku70 mutant cell line (AID 743015); further: nearly all actives have a fitted effect of over 60% in size; further: potency means the concentration at half of the fitted maximal effect

Chain of Aromatase (Homo sapiens) (P11511 whole entry, looked up): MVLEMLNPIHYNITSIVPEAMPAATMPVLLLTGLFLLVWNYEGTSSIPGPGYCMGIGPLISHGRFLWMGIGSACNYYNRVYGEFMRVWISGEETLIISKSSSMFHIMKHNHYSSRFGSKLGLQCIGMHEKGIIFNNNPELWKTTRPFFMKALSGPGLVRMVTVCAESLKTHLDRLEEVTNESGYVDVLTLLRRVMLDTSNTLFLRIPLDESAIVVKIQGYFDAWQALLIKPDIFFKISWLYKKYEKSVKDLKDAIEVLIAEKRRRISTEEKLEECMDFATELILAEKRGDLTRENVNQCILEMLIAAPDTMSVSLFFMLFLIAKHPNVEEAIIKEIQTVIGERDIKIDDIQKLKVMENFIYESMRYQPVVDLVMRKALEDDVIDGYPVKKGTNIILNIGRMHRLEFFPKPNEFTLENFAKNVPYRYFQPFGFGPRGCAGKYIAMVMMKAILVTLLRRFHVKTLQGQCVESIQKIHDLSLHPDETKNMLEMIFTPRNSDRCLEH
Chain of Estrogen receptor (Homo sapiens) (P03372 whole entry, looked up): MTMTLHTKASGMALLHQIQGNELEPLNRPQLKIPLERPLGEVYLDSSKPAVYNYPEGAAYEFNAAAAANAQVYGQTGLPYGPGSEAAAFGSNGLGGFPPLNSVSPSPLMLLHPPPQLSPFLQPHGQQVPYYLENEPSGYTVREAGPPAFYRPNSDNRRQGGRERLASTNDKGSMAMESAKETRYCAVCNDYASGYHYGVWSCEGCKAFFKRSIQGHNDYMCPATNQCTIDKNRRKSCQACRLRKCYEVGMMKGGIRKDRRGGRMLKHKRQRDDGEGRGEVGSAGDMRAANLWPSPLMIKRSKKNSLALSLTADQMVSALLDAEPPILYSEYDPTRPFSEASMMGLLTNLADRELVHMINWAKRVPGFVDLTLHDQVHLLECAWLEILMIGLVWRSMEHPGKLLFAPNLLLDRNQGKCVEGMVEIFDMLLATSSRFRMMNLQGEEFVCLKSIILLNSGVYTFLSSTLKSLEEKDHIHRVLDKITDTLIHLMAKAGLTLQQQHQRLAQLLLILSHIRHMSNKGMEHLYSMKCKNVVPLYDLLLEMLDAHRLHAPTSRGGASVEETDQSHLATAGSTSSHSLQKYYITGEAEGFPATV

SMILES	Potency [1]	Potency [2]	Potency [3]	Potency [4]	Potency [5]	Potency [6]	Potency [7]	Potency [8]	outcome [9]	Potency [10]	Potency [11]	activation ([12]; at 70.3 µM (top of the series))	Potency [13]	Potency (Aromatase (Homo sapiens))	Potency [14]	activation ([12]; at 95 µM (top of the series))	Potency [15]
CC(C)COP(=O)(OCC(C)C)OCC(C)C	inactive	inactive	inactive	inactive	inactive	inactive	inactive	inactive	inactive	inactive							
CNCC(=O)c1ccc(O)c(O)c1	inactive	inactive	inactive		inactive	inactive		inactive			inactive	-0.0937% (inactive)	inactive	inactive			
CCOC(=O)/C=C(C)/C=C/C[C@@H](C)CCCC(C)C	inactive	30.6 µM (active)	54.5 µM (active)	inactive	inactive	inactive			inactive	inactive	inactive	19.2% (inactive) and -9.9% (inactive)	inactive	inactive	inactive and 24.5 µM [inhibitor] (active)		
CCC1(c2ccccc2)C(=O)NC(=O)NC1=O	inactive	inactive	inactive	inactive	inactive	inactive		inactive	inactive	inactive	inactive	-1.3% (inactive)	inactive	inactive	inactive	-10.3% (inactive)	
O=C(Cc1ccccc1)OCc1ccccc1	inactive	inactive	inactive		inactive	inactive	inactive	inactive	inactive	inactive	inactive		inactive	inactive		2.04% (inactive)	inactive
O=c1oc2ccccc2c(O)c1C1CCCc2ccccc21 (stereo not drawn)	inactive	inactive	inactive		inactive			inactive	inactive	inactive	inactive	-13.4% (inactive)	inactive	inactive	inactive		inactive
CN(C)CCc1ccc(O)cc1	inactive	inactive	inactive		inactive	inactive	inactive	inactive	inactive	inactive				inactive			inactive
C[C@H]1CCC[C@H](O)CCCCCc2cc(O)cc(O)c2C(=O)O1	inactive	18.8 µM (active) and 61.6 µM (active)	26.6 µM (active) and 27.5 µM (active)			inactive and 54.9 µM (active)			inactive	inactive	848 nM [inconclusive] (active) and 175 nM [inconclusive] (active)	-0.266% (active)	23.7 µM (active)	61.6 µM (active)	inactive	-52.7% (active)	16.8 µM (active) and 43.6 µM (active)
O=[N+]([O-])c1cc(Cl)c(Cl)c(Cl)c1	inactive	inactive	inactive		inactive	inactive		inactive	inactive	inactive	inactive	9.06% (inactive)	inactive	inactive	inactive		inactive
CNC(=O)Oc1ccc(N(C)C)c(C)c1	inactive	54.5 µM (active)	34.4 µM (active)	inactive		inactive	inactive	inactive	inactive	inactive	inactive		inactive	inactive	inactive		
CCS(=O)(=O)CCSP(=O)(OC)OC	inactive	61.1 µM (active)	38.6 µM (active)	inactive	inactive	inactive		inactive	inactive	inactive				inactive			
Fc1ccc(C2(Cn3cncn3)OC2c2ccccc2Cl)cc1 (stereo not drawn)	inactive	15.4 µM (active)	34.4 µM (active)		inactive	inactive	30.6 µM (active)	inactive	inactive	inactive	inactive	-28.4% (inactive)	68.6 µM (active)	3.86 µM (active)			27.3 µM (active)
OCCBr	inactive	inactive	19.4 µM (active)		inactive	inactive		inactive	inactive	inactive	inactive	6.61% (inactive)	inactive	inactive	inactive		
